SMN2 splice enh – SMN2 splice variant enhancement | 210,000 compounds, 2.8% hits | AID 1458 | Potency, µM (series often up to 46.1 µM), for the others: at the top dose activity change, positive = activation, hits mostly activators | HEK293 SMN2-luciferase splicing reporter, luminescence, 30-36 h; also: % of control where 0% means no effect; nearly all actives have a fitted effect of over 55% in size
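HEK293 cells carry an SMN2 minigene-luciferase reporter in which exon 7 inclusion puts luciferase in frame. Cells were seeded at 2000 cells/well, attached for 10-12 hours, then exposed to compounds for 30-36 hours at 37C before ONE-Glo luminescence.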
ELG1 genotoxic – inducers of genotoxicity in HEK293T ELG1-luciferase cells; Potency, µM (doses to about 46 µM), without a hit: at the highest dose activity change, positive = activation, most hits filed as activators; 330,000 compounds, 1.3% hits; AID 504466; HEK293T ELG1-luciferase reporter, luminescence, 16 h; also: % of control where 0% means no effect; nearly all actives have a fitted effect of over 60% in size
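HEK293T cells expressing luciferase-tagged ELG1 were exposed to compound or DMSO vehicle for 16 hr at 37 °C and 5% CO2. Luciferase activity was then measured with ONE-Glo after 30 min at room temperature.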
uPA generation – cell surface uPA generation inhibition; cell surface uPA generation assay, qHTS; Potency, µM (series often up to 38.3 µM), for inactives: at the top dose activity change, negative = inhibition, actives largely listed as inhibitors; 330,000 compounds, 0.31% hits; AID 540303; active = well fitted inhibition curve with a large enough effect; inconclusive = small, poorly fitted or top-dose-only effect; inactive = no such curve, though single readings can be large or run the other way; tested in mouse RAW 264.7 cells; also: % is scaled to controls: 0 for no effect and ±100 for the full control effect; nearly all actives have a fitted effect of over 55% in size
FLuc counter – counter-screen for miR-21 project: firefly luciferase inhibitors or activators. P08659. purified FLuc, Km substrates, luminescence inhibition. Potency, µM (top dose mostly 57.5 µM), for inactives: top-dose activity change, negative = inhibition, actives largely listed as inhibitors. 360,000 compounds, 6.9% hits;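 also: plate controls were vehicle for no effect and reference inhibitor for full effect; nearly all actives have a fitted effect of over 55% in size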
Target sequence (P08659 whole entry, looked up): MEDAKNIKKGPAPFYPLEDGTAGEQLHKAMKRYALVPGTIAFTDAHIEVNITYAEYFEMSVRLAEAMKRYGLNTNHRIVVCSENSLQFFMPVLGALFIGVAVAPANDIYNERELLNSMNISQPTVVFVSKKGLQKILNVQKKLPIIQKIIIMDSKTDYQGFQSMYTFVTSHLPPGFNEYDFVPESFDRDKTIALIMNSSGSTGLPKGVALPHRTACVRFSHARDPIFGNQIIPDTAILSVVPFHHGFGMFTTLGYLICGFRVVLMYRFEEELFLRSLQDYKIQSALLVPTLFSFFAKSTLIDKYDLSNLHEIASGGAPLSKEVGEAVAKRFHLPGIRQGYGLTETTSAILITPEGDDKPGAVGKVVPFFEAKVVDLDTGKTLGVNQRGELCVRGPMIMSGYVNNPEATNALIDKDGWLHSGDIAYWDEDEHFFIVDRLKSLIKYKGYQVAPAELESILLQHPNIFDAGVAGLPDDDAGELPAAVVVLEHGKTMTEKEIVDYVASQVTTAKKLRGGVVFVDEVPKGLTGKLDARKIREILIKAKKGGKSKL
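Biochemical qHTS of compounds, final roughly 60 µM downward over six points, against 10 nM purified firefly luciferase using Km concentrations of substrates (10 uM D-luciferin, 10 uM ATP) in Tris acetate pH 7.5 buffer; luminescence output.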
Rab9 promoter act – Rab9 promoter activation; Huh7 Rab9 promoter-luciferase reporter, luminescence, 24 h; 320,000 compounds, 2.8% hits; Potency, µM (titrated, usually from 9.22 µM), for the others: top-dose activation, negative = inhibition, most hits filed as activators; AID 485297; also: % of control where 0% means no effect; nearly all actives have a fitted effect of over 60% in size
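Luminescence read-out: Huh7 cells stably expressing Rab9-luciferase, treated 24 h with compound at 37 °C, then lysed with luciferase reagent for 10 min at ambient before reading.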
NPC1 prom act – activators of NPC1 promoter. 320,000 compounds, 2.4% hits. Potency, µM (titrated, usually from 9.22 µM), without a hit: at the highest dose activation, actives largely listed as activators. Huh7 NPC1 promoter luciferase reporter, 24 h. AID 485313; also: % of control where 0% means no effect; nearly all actives have a fitted effect of over 60% in size
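Huh7 reporter cells (NPC1 promoter driving luciferase) are dosed with compound for 24 h at 37 °C, 5% CO2; luciferase detection reagent is then added and luminescence measured after 10 min at ambient temperature.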
* = called active by the depositor; ? = inconclusive; nt = not tested or not shown; [ ] = another dose, or the depositor's remark. Sampled rows, rich in hits. Any-hit rate of the full collection: about 7.3%. Unless noted, calls follow the shape of the dose curve; as a rule, active = well fitted curve in the direction sought with a large enough effect; inconclusive = small, poorly fitted or top-dose-only effect, or another doubt; inactive = no such curve, though single readings can be large; an effect the other way counts as inactive or inconclusive. Potency is read from the fitted curve at half-maximal effect.

SMILES	SMN2 splice enh	ELG1 genotoxic	uPA generation	FLuc counter	Rab9 promoter act	NPC1 prom act
O=C(Nc1nnc(CCc2ccccc2)s1)c1cccc(F)c1	nt	?	5%	?	23%	?
CC1CN(S(=O)(=O)c2cccc(-c3cn4cccnc4n3)c2)CC(C)O1 (centres undefined)	-9%	-1%	nt	-1%	-4%	19%
Cc1ccc(-n2nc(C)c(/C=N/NC(=O)c3cccnc3)c2Cl)cc1	13%	-2%	6%	?	-1%	-3%
CCCCC[C@H](O)/C=C\[C@@H]1[C@H](O)CC(=O)[C@@H]1CCCCCCC(=O)O	14%[20.6 µM]	nt	nt	nt	nt	nt
COC(=O)c1ccc(CNC(=O)CCc2c[nH]c3ccccc23)cc1	nt	7%	2%	4%	-2%	-1%
CCOc1ccc(Cn2c(CNS(=O)(=O)c3ccc(Cl)s3)nc3cccnc32)cc1	nt	nt	nt	-19%	nt	nt
CNc1ccc(/C=C/C(=O)c2ccc(C)cc2)cc1[N+](=O)[O-]	1%	?	-1%	?	-1%	5%
CCOc1ccc(-c2nnc(SCC(=O)Nc3cccc(C#N)c3)o2)cc1	nt	nt	nt	19µM*	nt	nt
O=C1CC(c2ccc3c(c2)OCO3)Sc2nc3ccccc3n21 (centres undefined)	?	?	-24%	1.5µM*	18%	4µM*
Cc1ccc(NC(=O)/C(C#N)=C/c2cc(C)n(-c3ccc(Br)cc3)c2C)cc1C	-4%	nt	nt	-3%	nt	nt
c1ccc2c(c1)nc(Nc1ccc(N3CCCCC3)cc1)c1nncn12	nt	1%	0%	4.8µM*	-5%	1%
Cc1cc(C)c2nc(N(Cc3cccnc3)C(=O)c3ccc(S(=O)(=O)N(C)C)cc3)sc2c1	nt	nt	nt	-1%	nt	nt
COc1cc(/C=C2/SC(=S)N(CCC(=O)Nc3ccc(C(=O)O)cc3)C2=O)cc(OC)c1OC	nt	-4%	-4%	0%	-2%	-2%
CCOc1ccc(/C=C/C2=Cc3c(sc(NC(=O)CSc4n[nH]c(N)n4)c3C#N)C(C)(C)C2)cc1	3%	-16%	nt	9.5µM*	1%	11%
O=C(CCCCl)NC(=S)Nc1ccc(N2CCOCC2)cc1	nt	?	-2%	-13%	1.4µM*	2.8µM*
CC(C)CC(=O)N/C(N)=N/c1nc2ccccc2o1	nt	?	-1%	8.5µM*	1.4µM*	1.6µM*
CN(C)S(=O)(=O)c1cccc(NC(=S)N/N=C/c2ccco2)c1	nt	-2%	-10%	?	1%	2%
Cc1ccc(-c2cc(C(=O)N3CCOCC3)c3ccccc3n2)cc1	13%	25%	-4%	11µM*	18%	7%
Cc1ccc(NC(=O)c2cc(C)n(-c3ccccc3)c2C)cc1	-94%	0.23µM*	-20%	0.054µM*	?	-2%
COc1cc([N+](=O)[O-])ccc1NC(=O)C[n+]1cccc(C(C)=O)c1	16%	0%	6%	1%	-3%	1%
S=C(N/N=C/c1ccc(Cl)cc1)N1CCOCC1	29%	?	5%	?	29%	29%
CCOc1ccc(C(=O)Nc2nc(C)c(C(=O)OC)s2)cc1	nt	21µM*	0%	0.76µM*	?	?
CC(C)c1ccc(/C=C2\SC(=O)N(CC(=O)NCCCn3ccnc3)C2=O)cc1	nt	?	?	0.6µM*	3.5µM*	?
O=C(COC(=O)C12CC3CC(CC(O)(C3)C1)C2)Nc1ccc(Br)cc1F	nt	?	3%	nt	3.5µM*	?
O=C(CSc1nnc(NC(=O)c2ccccc2[N+](=O)[O-])s1)NCC1CCCO1 (centres undefined)	nt	2%	4%	17µM*	4%	6%
SMILES	SMN2 splice enh	ELG1 genotoxic	uPA generation	FLuc counter	Rab9 promoter act	NPC1 prom act
CCc1ccc(/C(C)=N/NC(=O)c2ccccn2)cc1	17%	5%	?	?	1%	12%
COC(=O)c1cc(-c2ccc(C)cc2)n[nH]1	nt	?	3%	24µM*	?	16%
COc1ccc(-c2ccc(SCC(=O)N3CCOCC3)nn2)cc1	9%	5%	?	11µM*	0%	20%
CC(=O)Nc1ccc(/C(C)=N/Nc2nc(Nc3ccccc3)nc(N3CCOCC3)n2)cc1	nt	-2%	-6%	17µM*	-3%	-1%
CN(Cc1ccccc1)C(=O)CSc1nc2ccsc2c(=O)n1-c1ccc(F)cc1	nt	nt	nt	-17%	nt	nt
CCC(Cc1ccccc1)NC(=O)c1ccc2nc(N3CCC(C)CC3)sc2c1 (centres undefined)	-11%	nt	nt	12µM*	nt	nt
CCOC(=O)c1sc(N2N=C(C)C(N=Nc3cccc(C)c3)C2=O)nc1C (centres undefined)	nt	-3%	-3%	6.7µM*	15%	21%
CCOc1cc(/C=N\Nc2ncc(F)c(N3CCOCC3)n2)ccc1Oc1nc(Cl)ncc1F	nt	-10%	?	21µM*	-15%	-6%
CCC(=O)CCC(=O)c1ccc2ccccc2c1	14µM*	?	0%	15µM*	?	?
CCOc1ccc(-c2cc(C(=O)NCCc3ccc(C)cc3)c3ccccc3n2)cc1	nt	nt	nt	1.3µM*	nt	nt
Cc1noc(NS(=O)(=O)c2ccc(NC(=O)/C=C/c3ccc(C(C)C)cc3)cc2)c1C	nt	1%	-1%	11µM*	-1%	-1%
O=C(CSc1ccc(Cl)cc1)N1CCCC1	?	?	40%	?	?	15%
CC(/C=N/NC(=O)c1ccco1)=C\c1ccccc1	2.5µM*	2.3µM*	-12%	2.4µM*	0.35µM*	0.56µM*
O=C(c1cccs1)N(C(=O)c1cccs1)c1ccc(Br)cn1	?	2.1µM*	-7%	?	1.6µM*	?
COc1ccc(OC)c(Nc2ccc(Nc3cc(OC)ccc3OC)nn2)c1	-13%	-3%	-4%	3%	-2%	-1%
COc1cc2c(cc1OC)C1O[C@](CCCCN3C(=O)c4ccccc4C3=O)(C2)OC2=C1C(=O)CC(C)(C)C2	nt	nt	nt	3%[11.5 µM]	-5%[1.84 µM]	4%[1.84 µM]
Nc1nc2ccc(C(=O)Nc3ccccc3)cc2s1	nt	?	-2%	19µM*	3.2µM*	3.5µM*
COc1ccc(NC(=O)CCc2c(C)nn(-c3ccc(N4CCOCC4)nn3)c2C)cc1	nt	17%	-1%	?	15%	16%
C=CCN(CC=C)CCOc1ccc(C)cc1[N+](=O)[O-]	6%	6%	5%	24µM*	16%	15%
Cn1nc(C(=O)NCc2cccc(Cl)c2)c2c1-c1ccccc1SC2	nt	nt	nt	2%	nt	nt
O=C(O)CSc1ccc(N=C=S)cc1	-15%[9.22 µM]	nt	nt	nt	nt	nt
COc1ccc(-c2ccc3c(N)c(C(=O)NCc4ccc(Cl)cc4)sc3n2)cc1	11µM*	nt	nt	7%	nt	nt
O=C(O)c1ccc(-c2ccc(Cl)cc2Cl)o1	-7%	12%	-4%	?	18%	1%

High-throughput results from PubChem BioAssay.
